# Assay results as given in PubChem BioAssay (NCI).
# This is part of a sample that, as a whole, favours compounds with a hit. Of some 79,000 tested, about 15% had one in any assay. Values without a mark were called inactive. Active and inactive are the calls of the source. No stated cut-off is given here; in the data, active means growth inhibition above about 70%; inactive means the rest.
# Key:
# [1] = NCI Yeast Anticancer Drug Screen. Data for the rad50 strain (AID 155);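 further: 0% = growth of vehicle-only cultures of the same strain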; details: S. cerevisiae rad50 strain growth inhibition, active compounds read high
# In short: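 Growth of the mutant yeast was measured after compound exposure and referenced to vehicle-treated cultures.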
# [2] = NCI Yeast Anticancer Drug Screen. Data for the mec2-1 strain (AID 157); details: S. cerevisiae mec2-1 strain, active compounds read high
# In short: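 Compounds were applied to mec2-1 yeast cells. Their growth was then compared with that of vehicle-treated cultures to give growth inhibition.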
# [3] = NCI Yeast Anticancer Drug Screen. Data for the sgs1 mgt1 strain (AID 161);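 further: 0% = growth of cultures given vehicle only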; details: S. cerevisiae sgs1 mgt1 strain, active compounds read high
# In short: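 Yeast cells carrying a defined DNA-repair defect were exposed to test compounds. Growth inhibition was measured relative to vehicle-treated controls.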
# [4] = NCI Yeast Anticancer Drug Screen. Data for the cln2 rad14 strain (AID 165);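 further: 0% = growth equal to vehicle treated cultures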; details: S. cerevisiae cln2 rad14 strain, active compounds read high
# In short: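 Strain: cln2 rad14 yeast, altered in cell cycle control and DNA damage repair. Read-out: growth inhibition vs vehicle.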
# [5] = NCI Yeast Anticancer Drug Screen. Data for the bub3 strain (AID 167); details: S. cerevisiae bub3 mutant strain, active compounds read high
# In short: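 Whole-cell yeast assay. The mutant strain was incubated with compounds, and growth inhibition was determined by comparison with vehicle-treated cells.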
# [6] = NCI Yeast Anticancer Drug Screen. Data for the mlh1 rad18 strain (AID 175); details: S. cerevisiae mlh1 rad18 strain growth inhibition, active compounds read high
# In short: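 A repair-deficient yeast strain is exposed to test compound, and growth is scored relative to vehicle-treated controls.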
# [7] = at 5.0 µM (retest, dose inferred, filed as 0.5)
# [8] = at 50.0 µM (retest, dose inferred, filed as 5.0)
Compound,"growth inhibition [1, 7]","growth inhibition [1, 8]",growth inhibition ([1]; at 50.0 µM),"growth inhibition [2, 7]","growth inhibition [2, 8]",growth inhibition ([2]; at 50.0 µM),"growth inhibition [3, 7]","growth inhibition [3, 8]",growth inhibition ([3]; at 50.0 µM),"growth inhibition [4, 7]","growth inhibition [4, 8]",growth inhibition ([4]; at 50.0 µM),"growth inhibition [5, 7]","growth inhibition [5, 8]",growth inhibition ([5]; at 50.0 µM),"growth inhibition [6, 7]","growth inhibition [6, 8]",growth inhibition ([6]; at 50.0 µM)
CCCCCCCCCCCCSC(=NCC)NCC,89% (active),99% (active),99.6% (active),79% (active),100% (active),99.8% (active),98% (active),100% (active),48.8%,59%,99% (active),99.1% (active),96% (active),100% (active),99.6% (active),89% (active),99% (active),99.5% (active)
Clc1nc(Cl)c(Cl)c(-c2ccccc2)n1,35%,75% (active),90.3% (active),29%,70% (active),92.7% (active),18%,77% (active),89% (active),17%,73% (active),84.8% (active),12%,86% (active),85% (active),55%,77% (active),87.3% (active)
CN(C)CCCN1c2ccc3ccccc3c2Sc2cccc(Cl)c21,7%,99% (active),98.3% (active),19%,99% (active),97.3% (active),-1%,99% (active),97.9% (active),2%,99% (active),96% (active),17%,99% (active),8.95%,25%,99% (active),98.2% (active)
Nc1ncnc2c1ncn2C1OCC(O)C1O (configuration not stated),24%,66%,81.6% (active),33%,68%,78.2% (active),20%,74% (active),72.9% (active),29%,58%,64.5%,20%,82% (active),82.7% (active),21%,86% (active),82.2% (active)
Clc1ccc2ccc3cccnc3c2n1,9%,95% (active),-38.5%,7%,97% (active),-9.5%,0%,86% (active),-13.2%,-4%,92% (active),7.9%,-7%,98% (active),20.4%,3%,94% (active),-25.1%
C/C(=N\NC(=S)N1CCN(C2CCCCC2)CC1)c1ccccn1,-3%,64%,99% (active),-14%,76% (active),98.7% (active),-4%,98% (active),98.5% (active),12%,59%,97.1% (active),-16%,51%,96.6% (active),15%,85% (active),95.7% (active)
N#CC(C(=O)CCCC(=O)Nc1ccc(Cl)cc1)c1ccccc1Cl (configuration not stated),2%,0%,96.8% (active),-1%,6%,98% (active),9%,4%,99% (active),-2%,1%,93.9% (active),1%,30%,99% (active),-2%,4%,96.7% (active)
O=C1c2ccccc2C(=O)c2sc(Nc3ccc(Cl)c(Cl)c3)nc21,89% (active),98% (active),90% (active),86% (active),98% (active),92.8% (active),99% (active),98% (active),93.2% (active),68%,98% (active),88% (active),99% (active),97% (active),91.2% (active),91% (active),97% (active),91.3% (active)
O=C/C(Br)=C\c1ccccc1,36%,99% (active),55.2%,20%,99% (active),99.2% (active),25%,99% (active),49.5%,12%,99% (active),98.4% (active),26%,99% (active),48.4%,16%,99% (active),7.45%
CC(=O)N1C(c2[nH]c3ccccc3c2Cc2ccccc2)CCN1c1ccccc1 (configuration not stated),-27%,94% (active),84.9% (active),-14%,98% (active),87% (active),-20%,94% (active),88.3% (active),-12%,96% (active),85.7% (active),-18%,96% (active),87.5% (active),-27%,95% (active),83.8% (active)
O=C1C(Br)=C(Br)C(=O)c2ccccc21,100% (active),95% (active),92.5% (active),100% (active),96% (active),94.2% (active),100% (active),95% (active),94.5% (active),100% (active),95% (active),90.9% (active),100% (active),98% (active),96.7% (active),99% (active),91% (active),89.9% (active)
COc1ccc(CSC(=S)Nc2ccccc2C(F)(F)F)cc1,8%,93% (active),98.3% (active),6%,97% (active),99.2% (active),1%,99% (active),99.2% (active),-1%,94% (active),98.6% (active),-3%,96% (active),99% (active),4%,95% (active),99% (active)
CSc1nc(N)c2cnn(C3OC(CO)C(O)C3O)c2n1 (configuration not stated),-9%,8%,9.55%,-12%,-11%,2.8%,-25%,-6%,15.2%,7%,28%,6.8%,3%,80% (active),12%,-20%,-12%,22%
CCN1C(/C=C/c2ccc(O)c3ncccc23)CCC2CC(C)CCC21 (configuration not stated),20%,94% (active),95.3% (active),12%,97% (active),95.5% (active),62%,96% (active),95.5% (active),10%,90% (active),88.9% (active),30%,94% (active),94% (active),41%,94% (active),94.3% (active)
Cc1cc(N(CCCOS(C)(=O)=O)CCCOS(C)(=O)=O)ccc1C=Nc1cc(Br)c(O)c(Br)c1,-5%,33%,41%,36%,7%,21.3%,-3%,27%,86.1% (active),-3%,-5%,4.8%,0%,41%,34.8%,-2%,41%,68.4%
O=c1c2cc(Cl)ccc2[nH]c2cc(O)cc(O)c12,-18%,25%,70.5% (active),-43%,3%,-12.4%,-9%,11%,21.5%,-15%,16%,11.9%,-13%,39%,15.1%,-20%,45%,15.9%
CC(C)N1C(=O)C=CC1=O,6%,67%,93.7% (active),7%,60%,98.8% (active),7%,53%,52.1%,2%,57%,57%,1%,75% (active),46.6%,3%,60%,54%
COc1ccc(OC)c(NC(=O)CCCC(=O)CC(=O)c2cccnc2)c1,63%,62%,4.45%,50%,53%,1.8%,69%,70% (active),-5.2%,53%,55%,39.8%,57%,62%,-4.8%,63%,63%,-8.55%
COc1ccc(C2=CC(=O)C=CC2=O)cc1,19%,91% (active),99% (active),3%,97% (active),99.5% (active),14%,90% (active),98.7% (active),-5%,70% (active),82.2% (active),28%,99% (active),99.5% (active),18%,89% (active),99.2% (active)
